CYP2C19 activ: activators of human cytochrome P450 2C19; P33261; recombinant CYP2C19, luciferin-H EGE luminescence; active compounds read high; 0 = fully inhibited enzyme, 1 = untreated enzyme; activation factor at 5 µM; 96,000 tested, under 10 active;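 active means activation factor of at least 2 at 5 µM in the primary screen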;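 further: 0 = wells with 2.5 mM tranylcypromine and 1 = vehicle-only wells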
Target sequence (P33261 whole entry, looked up): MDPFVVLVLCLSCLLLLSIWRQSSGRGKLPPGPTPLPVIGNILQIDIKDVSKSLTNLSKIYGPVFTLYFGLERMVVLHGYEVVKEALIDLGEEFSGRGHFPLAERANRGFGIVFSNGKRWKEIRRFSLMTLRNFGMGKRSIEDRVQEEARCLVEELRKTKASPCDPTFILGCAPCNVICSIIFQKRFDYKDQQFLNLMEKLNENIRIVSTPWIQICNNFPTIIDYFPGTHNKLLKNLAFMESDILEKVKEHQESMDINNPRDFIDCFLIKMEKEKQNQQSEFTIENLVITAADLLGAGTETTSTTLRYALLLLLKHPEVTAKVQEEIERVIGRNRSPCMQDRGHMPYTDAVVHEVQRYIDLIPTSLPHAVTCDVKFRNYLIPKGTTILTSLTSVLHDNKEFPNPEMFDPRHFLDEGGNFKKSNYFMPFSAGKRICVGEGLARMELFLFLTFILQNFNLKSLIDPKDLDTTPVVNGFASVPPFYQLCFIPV
CYP2C19 inh: blocks human cytochrome P450 2C19; inhibition, % at 5 µM; CYP2C19 Supersomes, luciferin-H EGE luminescence, 30 min; AID 778; actives 21% (n = 96,000); P33261;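 active means CYP2C19 inhibition above a set limit at 5 µM in the primary screen, cut at about 50% in these data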;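 further: plate controls were negative control wells for no effect and 2.5 mM tranylcypromine positive control for full effect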
CYP2C9 inhib: blocks human cytochrome P450 2C9; P11712; CYP2C9 Supersomes, luciferin-H conversion, luminescence; inhibition, % at 5 µM; actives 20% (n = 96,000);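 active means blocking of liver enzyme CYP2C9 beyond about 50% at 5 µM, limit read from the data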
EphB4 antag: blocks human EphB4 binding to ephrin-B2; inhibition, % at 7 µM; actives 0.15% (n = 97,000); EphB4 LBD / TNYL-RAW-Alexa532 peptide, fluorescence polarization;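 active means inhibition above the screen-wide mean inhibition plus 3 SD, cut at about 15% in these data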;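 further: 0% = DMSO wells and 100% = excess unlabeled TNYL-RAW peptide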
CYP2C9 activ: increases human cytochrome P450 2C9 activity | activation factor at 5 µM | AID 1024 | actives 1.4% (n = 96,000) | recombinant CYP2C9, luciferin-H conversion, luminescence; active compounds read high; factor 1 = untreated enzyme, 0 = blocked;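 active means activation factor of 2 or more for CYP2C9 at a 5 µM dose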;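 further: 0 = sulfaphenazole-blocked wells and 1 = vehicle-only wells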
An asterisk follows results filed as active; . = not tested or not shown. In the library only some 27% were active in any assay of this set; here they are far more common.

SMILES | CYP2C19 activ | CYP2C19 inh | CYP2C9 inhib | EphB4 antag | CYP2C9 activ
Cc1c(C#N)c(=O)oc2ccc3ccccc3c12 | 0.8 | 18 | 17 | -10 | 0.8
Cc1cc(O)c(C(C[N+](=O)[O-])c2ccc(Cl)cc2)c(=O)o1 (stereo unspecified) | 0.5 | 47 | 84* | 1 | 0.2
Cc1cccc(C(=O)CC(=O)c2cc(Cl)ccc2O)c1 | 0.7 | 32 | 79* | 7 | 0.2
CCOC(=O)c1ccc2c(c1)N(CC)/C(=C\C=C1/SC(=S)N(CC)C1=O)N2CC | . | . | . | -16 | .
CN1CN(C)c2cccc3cccc1c23 | . | . | . | -6 | .
O=S(=O)(Cc1cc(Sc2ccc(Cl)cc2)nc(-c2ccccc2)n1)c1ccccc1 | 0.3 | 65* | 81* | -1 | 0.2
CC1(C)Cc2nc3sc4c(SCC(=O)NCc5ccco5)ncnc4c3cc2CO1 | 0.5 | 46 | 64* | -3 | 0.4
Cc1c(C(=O)OC(C)C)sc2nc[nH]c(=O)c12 | 0.7 | 29 | 31 | -1 | 0.7
COc1cc(C2Nc3ccccc3C(=O)N2c2ccc3c(c2)OCCO3)ccc1OCC(C)C (stereo unspecified) | 0.3 | 70* | 99* | 8 | 0
CC1CCc2cc(F)ccc2N1C(=O)c1cnc2sccn2c1=O (stereo unspecified) | 1 | -2 | -3 | -4 | 1
Cc1sc2nc(SCC(=O)N3CCOCC3)[nH]c(=O)c2c1C | 0.9 | 7 | 3 | . | 1
COc1ccc(NC(=O)CSc2nc3ccccc3c(=O)n2CCNC(C)=O)cc1 | 0.1 | 94* | 58* | -3 | 0.4
CCn1c(=O)c(=O)n(CC)c2cc(S(=O)(=O)Nc3cccc(OC)c3)ccc21 | 0.5 | 49 | 87* | 12 | 0.1
COc1ccc(-c2cc(C(=O)Nc3c(C)nn(Cc4ccc(Cl)cc4)c3C)no2)cc1 | 0.5 | 51* | 50 | 9 | 0.5
Cc1csc(SCCN2C(=O)c3ccccc3C2=O)n1 | 0.2 | 82* | 71* | -1 | 0.3
O=C(Cc1cccs1)Nc1nnc(Cc2ccc(F)cc2)s1 | 0.8 | 15 | 7 | -3 | 0.9
Cc1nc(COC(=O)c2ccc(CO)cc2)cs1 | 0.4 | 64* | 30 | 3 | 0.7
COc1ccccc1OCC(=O)NCc1ccco1 | 0.8 | 17 | 0 | -4 | 1
Cc1cccc(NC(=O)C2(c3ccccc3)CC2(Cl)Cl)c1 (stereo unspecified) | 0.4 | 61* | 52* | 3 | 0.5
O=C(CSc1nc2ccccc2s1)Nc1nccs1 | 0.5 | 53* | 19 | 0 | 0.8
c1csc(C2C3=C(Nc4ncnn42)c2ccccc2OC3)c1 (stereo unspecified) | 0.7 | 29 | 37 | -6 | 0.6
COc1cccc(-c2nn3c(-c4ccco4)nnc3s2)c1 | 0.7 | 34 | 28 | . | 0.7
Cc1ccc(C(=O)c2c(C)oc3c2C(=O)C(=O)c2ccccc2-3)cc1 | 0.4 | 63* | 56* | -4 | 0.4
Cc1ccccc1NC(=O)N1CCCC(c2nc(-c3ccc(C(C)C)cc3)no2)C1 (stereo unspecified) | 0.8 | 19 | 70* | -1 | 0.3
Cc1ccc(OCCCN2CCCC2)c(C)c1 | 0.8 | 16 | 2 | -6 | 1
SMILES | CYP2C19 activ | CYP2C19 inh | CYP2C9 inhib | EphB4 antag | CYP2C9 activ
CCCn1c(NCc2cccc(OC)c2OC)nc2ccccc21 | 0.8 | 23 | -1 | 3 | 1
Cc1cccc(Sc2c(C=O)c3ccccc3n2C)c1 | 0.2 | 81* | 77* | -7 | 0.2
Cc1cc(=O)[nH]c(SCC(=O)Nc2cccc3ccccc23)c1C#N | 0.7 | 26 | 86* | -4 | 0.1
CC(=O)c1cccc(NC(=O)CCC2CCCC2)c1 | 0.8 | 17 | 22 | -4 | 0.8
Cc1ccc2nc(-c3ccncc3)cc(-c3ccccc3)c2c1 | 0.8 | 17 | 36 | 4 | 0.6
COc1cc(NC(=O)CCNC(=O)Cn2cnc3ccccc3c2=O)cc(OC)c1OC | 1 | 0 | 15 | 1 | 0.8
COc1ccc(C(=O)N2c3ccc(F)cc3CCC2C)cc1OC (stereo unspecified) | 1 | -2 | 2 | -4 | 1
Cc1ccc(C)c(N2CCN(C(=O)c3cc4ccccc4oc3=O)CC2)c1 | 0.6 | 38 | 20 | 6 | 0.8
Cc1nc(-c2ccc3c(c2)OCO3)cs1 | 0.8 | 18 | -11 | -3 | 1.1
Cc1onc(-c2ccccc2)c1C(=O)NCCc1ccc(S(N)(=O)=O)cc1 | 0.9 | 6 | -2 | -2 | 1
COc1ccc(OC)c(NC(=O)CSc2nnc(CNc3ccc(C)cc3C)o2)c1 | 0.2 | 81* | -24 | 5 | 1.2
Cc1cc(Nc2nc3c(c(=O)n(C)c(=O)n3C)n2C)n(-c2ccc(Cl)cc2)n1 | 1 | 2 | 43 | . | 0.6
Cn1c2ccccc2c2ncn(Cc3ccco3)c(=O)c21 | 0.3 | 69* | 60* | -12 | 0.4
O=C(CCSc1nnc2ccccn12)Nc1ccc(F)cc1 | 1 | -2 | -12 | -1 | 1.1
CC(C)NS(=O)(=O)c1ccc(OCC(=O)Nc2ccc(F)cc2F)cc1 | 0.6 | 43 | 50* | 9 | 0.5
COc1cc(-c2nc3cnccn3c2Nc2ccc(C)cc2)ccc1O | 0.2 | 80* | 55* | 5 | 0.5
Cc1noc(C(=O)N2CC3(C)CC2CC(C)(C)C3)c1Cl (stereo unspecified) | 0.2 | 82* | 35 | 0 | 0.7
N#CC1=C(N)N2C(=C(C#N)C13CCCCC3)SC1CCCCC12O (stereo unspecified) | 0.6 | 41 | 40 | . | 0.6
Cc1ccc(C(=O)Nc2nc(=O)n(C)s2)cc1 | 1 | 4 | 12 | -10 | 0.9
CC12CC(c3ccccc3O1)N(C(=O)c1ccc(Br)o1)C(=O)N2c1ccccc1 (stereo unspecified) | 0.7 | 31 | 62* | -3 | 0.4
Cc1cc(C(=O)Nc2cccc(C(=O)O)c2)c(C)o1 | 0.6 | 37 | 16 | 2 | 0.8
O=c1oc2c(CN3CCOCC3)c(O)ccc2c2c1CCCC2 | 1 | 4 | -104 | . | 2*
O=C1C(Cl)=C(NCCc2ccccc2)C(=O)N1CCc1ccccc1 | 1 | -3 | 13 | 2 | 0.9
COc1cc(NC(=O)C2COc3ccccc3O2)c(OC)cc1Cl (stereo unspecified) | 0.1 | 86* | 84* | 3 | 0.2
COc1ccc(CCNC(=O)CCN2C(=O)COc3ccc(C)cc32)cc1OC | 0.7 | 31 | 20 | -2 | 0.8
SMILES | CYP2C19 activ | CYP2C19 inh | CYP2C9 inhib | EphB4 antag | CYP2C9 activ
O=C(COc1cccc2cccnc12)N/N=C1\SCC(=O)N1Cc1ccccc1 | 0.9 | 14 | 7 | 3 | 0.9
Cc1noc(NS(=O)(=O)c2ccc(NC(=O)CCCOc3ccc(Cl)cc3Cl)cc2)c1C | . | . | . | -6 | .
CCOC(=O)c1ccc(CNC(=O)c2n[nH]c(=O)c3ccccc23)o1 | 0.8 | 16 | 40 | 0 | 0.6
Cc1ccc(/C=N/NC(=O)c2cccs2)cc1[N+](=O)[O-] | 0.8 | 15 | 38 | -10 | 0.6
C/C(=C\C(=O)c1ccc(C)cc1)NCc1ccc(F)cc1 | . | . | . | 5 | .
C=CCNC(=O)CN(c1ccc(F)cc1)S(=O)(=O)c1ccc(OC)cc1 | 0.1 | 92* | 64* | 4 | 0.4
